# Compound activity as filed in PubChem.
# Compounds with a hit are over-represented: about 19% of the library has one in this group of screens.
# DT40 TDP1 no CPT = qHTS for Inhibitors of human tyrosyl-DNA phosphodiesterase 1 (TDP1): qHTS in cells in absence of CPT; DT40 Tdp1-/- hTDP1 cells, no CPT, ATP luminescence, 48 h; AID 686978, 2013; Potency, µM (top dose mostly 46.2 µM), without a hit: top-dose activity change, negative = growth inhibition, most hits filed as inhibitors; actives 15% (n = 420,000); note: nearly all actives have a fitted effect of over 55% in size
#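 Stably hTDP1-transfected Tdp1-null chicken DT40 cells were treated with library compounds minus camptothecin and grown for at least 48 hr at 37 °C, after which cellular ATP was quantified by luminescence.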
# VP16 counter = inhibits Gal4-VP16 luciferase reporter, ROR gamma counter-screen; actives 3.5% (n = 310,000); Drosophila S2 Gal4-VP16 UAS-luciferase, luminescence, 20 h; Potency, µM (top dose mostly 53.6 µM), inactives show at the top dose activity, negative = inhibition, usual class: inhibitors; AID 2546;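 note: Gal4-VP16 expression switched on by copper sulfate through the metallothionein promoter; nearly all actives have a fitted effect of over 50% in size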
# DT40 TDP1 CPT = DT40-hTDP1 cell growth loss with CPT; actives 12% (n = 420,000); chicken DT40 Tdp1-/-;hTDP1 cells + 20 nM CPT, ATP luminescence, 48 h; Potency, µM (top dose mostly 46.2 µM), for the others: at the highest dose activity change, negative = growth inhibition, hits mostly inhibitors; note: nearly all actives have a fitted effect of over 55% in size
#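 Chicken DT40 Tdp1-/- cells stably complemented with human TDP1 were seeded at 400 cells/well in medium containing 20 nM camptothecin, exposed to pin-transferred compounds, and grown at 37 °C for at least 48 hr. Viability was read as ATP luminescence.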
# RORgamma inh = inhibitors of mouse ROR gamma transcriptional activity | Potency, µM (series often up to 53.6 µM), inactives show at the highest dose activity change, negative = inhibition, most hits filed as inhibitors | AID 2551 | P51450 | Drosophila S2 Gal4-RORgamma UAS-luciferase reporter, 20 h | actives 5.4% (n = 310,000); note: nearly all actives have a fitted effect of over 60% in size
# Target sequence (P51450 whole entry, looked up, the tested form may be a part): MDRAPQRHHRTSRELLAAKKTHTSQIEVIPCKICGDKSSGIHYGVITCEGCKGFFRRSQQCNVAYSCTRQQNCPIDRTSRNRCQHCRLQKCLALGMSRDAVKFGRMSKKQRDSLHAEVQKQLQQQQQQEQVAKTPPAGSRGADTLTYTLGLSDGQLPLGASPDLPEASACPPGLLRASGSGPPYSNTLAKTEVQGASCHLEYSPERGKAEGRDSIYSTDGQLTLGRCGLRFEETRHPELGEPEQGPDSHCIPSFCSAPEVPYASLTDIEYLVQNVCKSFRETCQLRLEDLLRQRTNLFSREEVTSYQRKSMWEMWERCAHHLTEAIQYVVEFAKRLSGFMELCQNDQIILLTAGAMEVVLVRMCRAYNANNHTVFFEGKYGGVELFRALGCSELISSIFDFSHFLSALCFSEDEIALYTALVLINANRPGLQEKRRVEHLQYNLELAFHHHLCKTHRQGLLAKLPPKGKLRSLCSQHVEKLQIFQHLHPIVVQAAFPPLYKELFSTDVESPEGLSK
#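 Drosophila Schneider cells stably carrying a metallothionein-driven Gal4 DBD–ROR gamma fusion and a UAS-Photinus luciferase reporter were exposed to compound for 1 hr, then induced with copper sulfate (700 uM final) for 20 hr at ambient temperature before luminescence reading.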
# TDP1 block = inhibitors of human tyrosyl-DNA phosphodiesterase TDP1; AID 485290; Potency, µM (series often up to 130 µM), for inactives: at the highest dose activity change, negative = inhibition, actives largely listed as inhibitors; recombinant TDP1, AlphaScreen DNA substrate cleavage; actives 0.28% (n = 350,000); Q9NUW8; note: nearly all actives have a fitted effect of over 40% in size
#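 Signal: AlphaScreen proximity between streptavidin donor and anti-FITC acceptor beads on intact substrate. Reaction: Tdp1 1 nM, substrate 15 nM final, 5 min RT after 15 min compound preincubation.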
# * hit, by the source's call; ? = inconclusive; . = no result given; [ ] = dose if it differs, or a comment. Calls come from the whole dose curve; as a rule, active = well fitted curve in the direction sought with a large enough effect; inconclusive = small, poorly fitted or top-dose-only effect, or another doubt; inactive = no such curve, though single readings can be large; an effect the other way counts as inactive or inconclusive. % is set by controls: 0 for no effect and ±100 for the full control effect; potency is the fitted concentration of half-maximal effect.
SMILES,DT40 TDP1 no CPT,VP16 counter,DT40 TDP1 CPT,RORgamma inh,TDP1 block
O=C(NC(=S)N1CCN(c2ccc(Cl)cc2[N+](=O)[O-])CC1)c1ccco1,?,0.251µM*,?,0.282µM*,-1.8%
COC1OC2COC(c3ccccc3)OC2C(NC(C)=O)C1OC(C)=O (centres undefined),-10.8%,.,0.4%,.,.
CC1CN(C(=O)Cn2c(C(F)(F)F)nc3ccccc32)CC(C)O1 (centres undefined),0.0%,2.3%,1.8%,-4.0%,3.8%
COC(=O)c1sc(C(=O)OC)c(C(=O)OC)c1C(=O)OC,-1.4%,-8.4%,-18.4%,-4.5%,3.8%
COc1cc2c(cc1OC)CN(CC(=O)Nc1ccc(Cl)cc1Cl)CC2,20.6µM*,1.0%,20.6µM*,4.1%,.
COc1ccc(CSc2nnnn2C)cc1[N+](=O)[O-],-0.7%,-4.8%,10.2%,-5.6%,-2.0%
O=S(=O)(c1ccccc1)N1CC2CC(Br)C(Br)CC21 (centres undefined),-27.2%,.,-1.8%,.,.
COc1ccc(NC(=O)CN(C)C(=O)c2cccc3ccccc23)cc1,-12.5%,.,-16.5%,.,4.4%
COCCN1CCCC(CNCc2cn(C)nc2-c2ccc(Oc3ccccc3)cc2)C1 (centres undefined),5.8µM*,-29.5%,18.4µM*,?,-5.1%
COc1cccc(CNC(=O)N2CCC(CN3CCC(C)CC3)CC2)c1,-9.5%,.,9.8%,.,-1.5%
CC(C)C[C@H](NC(=O)[C@H]1N2C(=O)c3ccccc3C2SC1(C)C)C(=O)N[C@@H](Cc1ccccc1)C(=O)O (some centres undefined),3.1%,-1.2%,27.7%,3.6%,.
CCCCNC(=O)c1nc(-c2cc3ccccc3[nH]2)oc1-c1cccc(C(F)(F)F)c1,?,.,14.6µM*,.,.
COc1cc(NC(=O)c2ccc([N+](=O)[O-])o2)ccc1NC(=O)c1cccs1,3.66µM*,-3.1%,2.31µM*,?,5.1%
Cc1cccc(Nc2nnc(SCc3cc(=O)n4cc(C)ccc4n3)s2)c1,23.1µM*,-3.4%,23.1µM*,?,4.5%
Cc1ccc(S(=O)(=O)c2cn(Cc3ccccc3)c3cc(N4CCCCC4)c(F)cc3c2=O)cc1,16.4µM*,.,8.2µM*,.,6.2%
CCN1CCN(C(=O)c2cc(COc3ccc4ncccc4c3)on2)CC1,10.3µM*,?,16.4µM*,-43.9%,0.0%
CCOc1ccc(C(=O)Nc2cccc(-c3cc4ccccc4oc3=O)c2)cc1[N+](=O)[O-],23.1µM*,-10.0%,23.1µM*,-4.0%,2.0%
O=C(N/N=C/C=C\c1ccccc1[N+](=O)[O-])c1ccccn1,-26.1%,-6.6%,?,?,9.1%
CCOc1ccc(-n2cc(C(=O)N3CCC(C)CC3)c3cc(OC)c(OC)cc3c2=O)cc1,14.6µM*,-10.1%,16.4µM*,?,2.0%
COc1ccc(N2CCN(Cc3nc(N)nc(Nc4ccccc4OC)n3)CC2)cc1,?,4.8%,?,?,-6.0%
CC(C)CNC(=O)c1c(F)c(F)c(F)c(F)c1F,-0.4%,6.5%,-6.8%,-3.9%,0.0%
Cc1occc1C(=O)N/N=C/c1ccc(Cl)c([N+](=O)[O-])c1,?,-12.5%,?,-12.2%,-2.6%
COc1ccccc1-c1cnc(C(O)c2ccc(C(C)(C)C)cc2)[nH]1 (centres undefined),18.4µM*,.,?,.,.
CC(C)N1CCC2(CC1)N=C(c1ccc3c(c1)OCO3)CC(c1cc(Cl)ccc1O)N2 (centres undefined),5.17µM*,-8.2%[0.365 µM],5.8µM*,?,0.0%
Cc1cccc(N2CCN(C(=O)Cn3cnc4sc(C)c(S(=O)(=O)N5CCN(c6ncccn6)CC5)c4c3=O)CC2C)c1 (centres undefined),14.6µM*,.,16.4µM*,.,3.6%
SMILES,DT40 TDP1 no CPT,VP16 counter,DT40 TDP1 CPT,RORgamma inh,TDP1 block
CCc1c(O)nc(N2CCN(Cc3ccccc3)CC2)[nH]c1=O,-9.9%,7.8%,-4.8%,0.0%,4.2%
CS(=O)(=O)N1CCC2(CCN(Cc3ccc(C#N)cc3)CC2)CC1,-22.5%,-2.4%,6.7%,8.6%,.
COc1ccccc1NC(=O)Cn1c(=O)n(Cc2ccco2)c(=O)c2cccnc21,?,.,?,.,1.0%
CC(NC(=O)c1ccco1)c1nc(-c2ccccc2)no1 (centres undefined),-27.4%,4.8%,-11.2%,-2.5%,-4.7%
CCn1nc(-c2ccccc2)c(-c2ccccc2)c(C(=O)Nc2nc(C)c(C(C)=O)s2)c1=O,1.64µM*,.,1.64µM*,.,0.0%
CC1(C)CC2CC(C)(CN2Cc2c(O)ccc3ccccc23)C1 (centres undefined),13µM*,16.0%,?,-4.4%,7.5%
CC(O)(c1cccc(F)c1)c1nc(-c2ccc(S(C)(=O)=O)cc2)cs1 (centres undefined),13µM*,.,16.4µM*,.,.
CSc1cccc(NS(=O)(=O)c2ccccc2)c1,-3.6%,.,-3.7%,-18.7%[0.365 µM],3.3%
Cc1ccc(OCC(=O)N2c3ccccc3CC2C)c([N+](=O)[O-])n1 (centres undefined),-86.7%,6.0%,16.4µM*,22.5%,5.0%
CCOCc1c(C(=O)Nc2ccc(OC)nc2)oc2ccccc12,18.4µM*,11.3%,-23.4%,33.7%,-9.8%
COc1ccc(N(CC(=O)NCc2ccncc2)S(=O)(=O)c2ccc(C)c([N+](=O)[O-])c2)cc1,10.9%,-4.0%,?,-0.3%,3.1%
CC(C)N1CCN(Cc2ccc3c(c2)Cc2ccccc2-3)CC1CCO (centres undefined),23.1µM*,-2.9%,?,-10.6%,-2.4%
CC(=O)N1CCC[C@H]1C(=O)NCC1Cc2cc(-c3cccc(OC(F)(F)F)c3)ccc2O1 (some centres undefined),16.4µM*,.,?,.,.
CCOc1ccc2nc(NC(=O)CSc3cn[nH]n3)sc2c1,-2.6%,-10.9%,5.0%,-0.6%,1.7%
NS(=O)(=O)c1ccc(CNC(=S)NC2CCCC2)cc1,-20.6%,-10.1%,15.7%,2.5%,8.2%
O=C(O)c1cccc(-c2csc(C(O)(c3ccccc3)C(F)(F)F)n2)c1 (centres undefined),-5.7%,.,2.1%,.,.
Cc1ccc(OCC(=O)c2c(N)n(C)c(=O)n(C)c2=O)c([N+](=O)[O-])n1,2.4%,.,-18.4%,.,3.16µM*
COc1ccc(-c2cc(C(=O)Oc3ccccc3)c3cc(C)ccc3n2)cc1,5.17µM*,.,?,.,4.8%[12.3 µM]
CN(C)c1ncnc2ccc(-c3ccc4c(c3)OCO4)cc12,23.1µM*,-3.0%,?,-3.3%,.
CCC1CCCCN1C(=O)COc1c(Br)cc(Br)c2cccnc12 (centres undefined),?,?,?,12.6µM*,2.6%
COc1ccc(CNC(=O)C2CCC(CNS(=O)(=O)c3ccccc3)CC2)cc1 (centres undefined),-5.6%,-1.8%,-18.8%,29.0%,.
